# Laboratory results as given in PubChem BioAssay AID1851 (National Center for Advancing Translational Sciences (NCATS), 2009).
# Several values for one entry are separate records, joined by “and”; a condition that tells them apart may be missing. Equal values may be shown once. Screen size: about 16,000 compounds; about 5,700 (36%) were called active. About 24% were inconclusive and are not listed. The list shows a part of the results. Values without a mark were called inactive. The call rests on the fitted dose curve; in most records, active means well fitted curve in the direction sought with a large enough effect; inconclusive means small, poorly fitted or top-dose-only effect, or effect the other way; inactive means no such curve, though single readings can be large or run the other way.
# Target: Cytochrome P450 1A2 (Homo sapiens) (UniProt P05177)
# Assay: Cytochrome panel assay with activity outcomes
# Settings: recombinant CYP, pro-luciferin dealkylation, luminescence, p450-cyp1a2; series mostly up to 57.1 µM
# On the % scale 0 is the no-effect control and ±100 the full control effect.
# Cytochrome P450 1A2 (Homo sapiens), sequence (P05177 whole entry, looked up): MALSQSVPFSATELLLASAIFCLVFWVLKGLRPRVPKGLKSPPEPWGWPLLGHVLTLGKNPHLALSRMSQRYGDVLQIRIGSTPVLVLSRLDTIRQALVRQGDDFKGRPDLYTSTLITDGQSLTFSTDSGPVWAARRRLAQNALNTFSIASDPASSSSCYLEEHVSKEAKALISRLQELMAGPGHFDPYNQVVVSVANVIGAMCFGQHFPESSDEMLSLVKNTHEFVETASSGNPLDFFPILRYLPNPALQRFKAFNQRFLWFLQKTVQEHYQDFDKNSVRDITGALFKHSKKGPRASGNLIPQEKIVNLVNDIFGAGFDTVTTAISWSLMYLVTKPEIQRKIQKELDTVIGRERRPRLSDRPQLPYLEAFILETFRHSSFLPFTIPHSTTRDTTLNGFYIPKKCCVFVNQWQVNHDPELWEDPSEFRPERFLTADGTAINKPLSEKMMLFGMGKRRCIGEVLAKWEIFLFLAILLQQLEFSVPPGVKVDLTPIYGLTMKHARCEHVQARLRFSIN
SMILES,"activity, negative = inhibition",AC50
c1ccc(CN(CC2=NCCN2)c2ccccc2)cc1,–,inactive
CC(C)(C)c1ccc(OCC(=O)O)c(Cl)c1,-16.2% [at 11.4 µM],–
Cc1nn(CC(O)COc2ccc3c(c2)CCC3)c(C)c1Br (centres undefined),–,12.6 µM (active)
N#C/C(=C\c1ccc(O)c(O)c1)C(N)=O,–,39.8 µM (active)
CC(=O)c1c(C)nc(-c2ccccc2)n1O,–,15.8 µM (active)
c1ccc(Nc2ncncc2-c2ccoc2)cc1,–,1 µM (active)
CC(C)NC(=O)N1CC[C@@]2(CCCN(S(C)(=O)=O)C2)C1,–,inactive
O=C1CCN(S(=O)(=O)c2ccccc2)N1,–,inactive
COc1c(O)cc2c(c1O)[C@@H]1O[C@@H](CO)[C@@H](O)[C@@H](O)[C@@H]1OC2=O,–,inactive
CCNC(=S)NNC(=O)c1cc(C)on1,–,inactive
O=C(c1ccc(C(F)(F)F)cc1)c1c[nH]c(C(=O)NCCCn2ccnc2)c1,–,2 µM (active)
CCOC(=O)Cc1cc(=O)n2[nH]c(C)c(C#N)c2n1,–,inactive
NC(N)=N/N=C\c1ccc(C2CCNCC2)cc1,-12% [at 2.29 µM],–
O=C(c1ccncc1)N1CCC2(CCN(Cc3ccncc3)CC2)CC1,–,inactive
Cc1nc2cnc(N(C)C)nc2n(Cc2ccc(F)cc2)c1=O,–,2 µM (active)
NS(=O)(=O)c1cc2c(cc1Cl)NC(CSCc1ccccc1)=NS2(=O)=O,–,inactive
C=C(C)C(=O)N1CC2(CC(c3cccc(NC(=O)c4ccccc4)c3)=NO2)C[C@@H]1C(N)=O (some centres undefined),–,inactive
CCOc1ccc(OCC)c(-c2c(=O)n(OCc3ccc(C(C)(C)C)cc3)c3ccccc3[n+]2[O-])c1,–,inactive
Cc1nnc(SCC(=O)N2CC(=O)Nc3ccccc32)n1Cc1ccccc1,–,inactive
O=C1[C@H]2[C@H]3[C@H](O)[C@H](O)C/C(=N/OC[C@@H](O)COCc4ccco4)[C@H]3CC[C@@H]2C(=O)N1Cc1ccc2c(c1)OCO2,6.71% [at 11.4 µM],–
N=C(N)CCNC(=O)[C@@H]1CCC(N)=N1,-3.4% [at 2.29 µM],–
C[C@]12C=CC(=O)C=C1CC[C@@H]1[C@H]3C[C@@H](O)[C@](O)(C(=O)CO)[C@@]3(C)C[C@H](O)[C@]12F,-1.86% [at 25.6 µM],–
C[C@@H]1NC(=O)[C@@H](C)COC(=O)[C@H](C)NC(=O)[C@@H](C)COC1=O,0.211% [at 11.4 µM],–
Cc1cc(Cc2cc(Cc3cc(C)cc(C(C)(C)C)c3O)c(C)cc2C)c(O)c(C(C)(C)C)c1,-17.1% [at 2.29 µM],–
C[C@@H](CN(C)C)CN1c2ccccc2CCc2ccccc21,–,inactive
CCC(C)c1ccc(Nc2ncccc2C#N)cc1 (centres undefined),–,5.01 µM (active)
COc1ccc(NC(=O)CCSc2cc(C)c3ccccc3n2)cc1,–,7.08 µM (active)

SMILES,"activity, negative = inhibition",AC50
CC(=O)C1=C(O)C=C(c2ccco2)CC1c1ccco1 (centres undefined),–,5.01 µM (active)
CCCNc1c(F)c(F)c2c(C)c3ccccc3nc2c1F,–,0.708 µM (active)
CC(C)(C)OC(=O)[C@H]([C@@H]1N[C@@H](C(=O)O)C(C)(C)S1)N1C(=O)c2ccccc2C1=O,-1.41% [at 2.29 µM],–
O=C1Nc2cc(Cl)c(Cl)cc2N(O)N1c1ccc(Cl)c(Cl)c1,–,inactive
CN(C)CCCN1c2ccccc2Sc2ccc(C(F)(F)F)cc21,–,1.58 µM (active) and 794 nM (active)
O=C(C1CCCCC1)N1CC(=O)N2CCc3ccccc3[C@@H]2C1,–,10 µM (active)
CCOC(=O)CCN1C(=O)[C@H]2[C@@H]3[C@H](O)C=CC(=O)[C@H]3CC[C@H]2C1=O,-6.05% [at 11.4 µM],–
CN1CCN(S(=O)(=O)c2ccc3[nH]cc(C(=O)O)c(=O)c3c2)CC1,–,inactive
Cc1cc(C(=O)N/N=C/c2cccc([N+](=O)[O-])c2)c(C)o1,–,1.41 µM (active)
COc1ccccc1-c1cncnc1NCc1cccc(C)c1,–,5.01 µM (active)
COc1ccc2[nH]cc(CCNc3ncncc3-c3ccccc3OC)c2c1,–,2.51 µM (active)
CN(C)Cc1ccccc1-c1cncnc1NC1CC1,–,15.8 µM (active)
COc1cc2c(cc1C(F)(F)F)N(C(=O)Nc1cc(F)cc(-c3cccnc3)c1)CC2,–,0.316 µM (active)
Nc1nc(Br)c2ccccc2c1-c1ccc(F)cc1,–,1.26 µM (active)
O=C(c1cccc(F)c1)N1CCC[C@@]2(CCN(C(c3ccccc3)c3ccccc3)C2)C1,–,inactive
CCCC[C@@H]1C[C@H]1C(NC(=O)c1cccs1)c1ccc(C(F)(F)F)cc1 (some centres undefined),–,2 µM (active)
CC(C)C[C@H](NC(=O)[C@@H]1O[C@H]1C(=O)O)C(=O)NCCCCN=C(N)N,–,inactive
O=C(CP(=O)(c1ccccc1)c1ccccc1)Nn1cnnc1,–,inactive
CCCc1cc2c(n1Cc1cc(F)cc(F)c1)C(C)C1CN(C(=O)c3ccccc3)C(C)(C(=O)OC)C21 (centres undefined),–,inactive
Nc1ncnc2c1ncn2[C@@H]1CCCO1,–,inactive
CCOC(=O)C1CCCN(c2ncnc3c2cnn3-c2ccc(Cl)cc2)C1 (centres undefined),–,8.91 µM (active)
COc1ccc2[nH]cc(CCNc3ccnc(-c4c(C)noc4C)n3)c2c1,–,2 µM (active)
CS(=O)(=O)Nc1cccc(-c2ccc3ncnc(NCCN4CCOCC4)c3c2)c1,–,25.1 µM (active)
CCOc1cc(/C=C2\N=C(C)OC2=O)cc(Br)c1OCC(=O)OC,–,17.8 µM (active)
CCN1CCCC1Cn1cnc2c([nH]c3ccc(C)cc32)c1=O (centres undefined),–,15.8 µM (active)
Cc1ccc(N2CCN(CCC(=O)O)CC2)cc1,-8.97% [at 11.4 µM],–
Cc1cc(C(C)(C)C)c(O)c(C)c1CC1=NCCN1,–,inactive
